Several values for one entry are separate records, joined by “and”; a condition that tells them apart may be missing. Equal values may be shown once. In all, about 5,500 compounds went through this assay and about 2,000 (36%) were called active. Inconclusive results (about 18%) are left out. Cut-off read from the data, not from the text of the source: active = normalized growth mostly below about 0.91 (no sharp cut-off); inconclusive = no clear call, values can overlap the other calls; inactive = mostly above about 0.92. The list shows a part of the results.
Experiment: chemical genetic growth profiling, strain panel (AID 1159580);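 note: tested at 20 µM; growth read once vehicle control cultures reached saturation at 30 °C; 1 = growth at the plate median or of vehicle wells; lower values mean less growth of the strain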
Settings: growth OD

Measured: normalized growth

CC(C)(C)NCC(O)c1ccc(O)c(CO)c1 (stereo not given)
inactive: S. cerevisiae deletion strains, locus YJR075W, strain HOC1, active compounds read low 0.997 and 1.01 | S. cerevisiae deletion strains, locus YKL009W, strain mrt4, active compounds read low 1.02 | S. cerevisiae deletion strains, locus YKL068W, active compounds read low 1.01 | S. cerevisiae deletion strains, locus YKL085W, strain MDH1 (second series), active compounds read low 1.03 | S. cerevisiae deletion strains, locus YKL085W, strain MDH1, active compounds read low 1.03 | S. cerevisiae deletion strains, locus YKL160W, strain elf1, active compounds read low 1.02 | S. cerevisiae deletion strains, locus YKL190W, strain CNB1, active compounds read low 1.02 | S. cerevisiae deletion strains, locus YKR001C, strain vps1, active compounds read low 1.01 | S. cerevisiae deletion strains, locus YKR026C, strain gcn3, active compounds read low 0.999 | S. cerevisiae deletion strains, locus YKR091W, strain srl3, active compounds read low 1 | S. cerevisiae deletion strains, locus YLL001W, strain dnm1, active compounds read low 1.02 | S. cerevisiae deletion strains, locus YLL026W, active compounds read low 1 | S. cerevisiae deletion strains, locus YLL041C, strain sdh2, active compounds read low 1.02 | S. cerevisiae deletion strains, locus YLR027C, strain aat2, active compounds read low 1.01 | S. cerevisiae deletion strains, locus YLR039C, strain RIC1, active compounds read low 1.06 | S. cerevisiae deletion strains, locus YLR058C, strain SHM2, active compounds read low 1.01 | S. cerevisiae deletion strains, locus YLR102C, strain apc9, active compounds read low 1.01 | S. cerevisiae deletion strains, locus YLR113W, strain HOG1, active compounds read low 1.01 | S. cerevisiae deletion strains, locus YLR221C, strain rsa3, active compounds read low 1.01 | S. cerevisiae deletion strains, locus YLR258W, strain gsy2, active compounds read low 1.02 | S. cerevisiae deletion strains, locus YLR262C, strain YPT6 (second series), active compounds read low 1 | S. cerevisiae deletion strains, locus YLR262C, strain YPT6, active compounds read low 1.04 | S. cerevisiae deletion strains, locus YLR268W, strain sec22, active compounds read low 1.02 | S. cerevisiae deletion strains, locus YLR320W, strain mms22, active compounds read low 1.02 | S. cerevisiae deletion strains, locus YLR330W, strain CHS5, active compounds read low 1.01 | S. cerevisiae deletion strains, locus YLR342W, strain FKS1 (second series), active compounds read low 1.04 | S. cerevisiae deletion strains, locus YLR342W, strain FKS1, active compounds read low 1.01 | S. cerevisiae deletion strains, locus YLR357W, strain rsc2, active compounds read low 1.04 | S. cerevisiae deletion strains, locus YLR370C, strain arc18, active compounds read low 1.01 | S. cerevisiae deletion strains, locus YLR371W, strain rom2, active compounds read low 1 | S. cerevisiae deletion strains, locus YLR384C, strain iki3, active compounds read low 1.02 | S. cerevisiae deletion strains, locus YLR418C, strain cdc73, active compounds read low 1.05 | S. cerevisiae deletion strains, locus YML016C, strain PPZ1, active compounds read low 1.01 | S. cerevisiae deletion strains, locus YML032C, strain rad52, active compounds read low 1.01 | S. cerevisiae deletion strains, locus YML120C, strain ndi1, active compounds read low 1 | S. cerevisiae deletion strains, locus YML124C, strain tub3, active compounds read low 1.01 | S. cerevisiae deletion strains, locus YMR058W, strain fet3, active compounds read low 1 | S. cerevisiae deletion strains, locus YMR078C, strain ctf18, active compounds read low 1.02 | S. cerevisiae deletion strains, locus YMR125W, strain sto1, active compounds read low 1.03 | S. cerevisiae deletion strains, locus YMR129W, active compounds read low 1.01 | S. cerevisiae deletion strains, locus YMR205C, strain PFK2, active compounds read low 1.02 | S. cerevisiae deletion strains, locus YMR223W, strain ubp8, active compounds read low 1.06 | S. cerevisiae deletion strains, locus YMR231W, strain pep5, active compounds read low 1.01 | S. cerevisiae deletion strains, locus YMR263W, strain SAP30, active compounds read low 1.02 and 1 | S. cerevisiae deletion strains, locus YMR307W, strain GAS1, active compounds read low 1.11 and 0.997 and 0.979 | S. cerevisiae deletion strains, locus YNL067W, strain RPL9B, active compounds read low 1.01 | S. cerevisiae deletion strains, locus YNL071W, strain lat1, active compounds read low 1 | S. cerevisiae deletion strains, locus YNL128W, strain TEP1, active compounds read low 1.02 | S. cerevisiae deletion strains, locus YNL175C, strain NOP13, active compounds read low 1 and 1.03 | S. cerevisiae deletion strains, locus YNL183C, strain NPR1, active compounds read low 0.974 | S. cerevisiae deletion strains, locus YNL197C, strain WHI3, active compounds read low 1 and 1.01 | S. cerevisiae deletion strains, locus YNL209W, strain ssb2, active compounds read low 1.02 | S. cerevisiae deletion strains, locus YNL224C, strain SQS1, active compounds read low 0.996 and 1 | S. cerevisiae deletion strains, locus YNL233W, strain BNI4, active compounds read low 0.99 | S. cerevisiae deletion strains, locus YNL248C, strain rpa49, active compounds read low 1.03 | S. cerevisiae deletion strains, locus YNL250W, strain rad50, active compounds read low 1.02 | S. cerevisiae deletion strains, locus YNL271C, strain bni1, active compounds read low 1.02 | S. cerevisiae deletion strains, locus YNL298W, strain CLA4, active compounds read low 1.02 | S. cerevisiae deletion strains, locus YNL307C, strain MCK1, active compounds read low 1.02 | S. cerevisiae deletion strains, locus YNL322C, strain KRE1 (second series), active compounds read low 1.01 | S. cerevisiae deletion strains, locus YNL322C, strain KRE1, active compounds read low 1.01 and 1.03 | S. cerevisiae deletion strains, locus YNR049C, strain mso1, active compounds read low 1.01 | S. cerevisiae deletion strains, locus YNR052C, strain pop2, active compounds read low 1.02 | S. cerevisiae deletion strains, locus YOL006C, strain TOP1, active compounds read low 1.05 | S. cerevisiae deletion strains, locus YOL012C, strain htz1 1.03 | S. cerevisiae deletion strains, locus YOL147C, strain pex11, active compounds read low 1.02 | S. cerevisiae deletion strains, locus YOR001W, strain rrp6, active compounds read low 1.01 | S. cerevisiae deletion strains, locus YOR061W, strain CKA2, active compounds read low 1.01 | S. cerevisiae deletion strains, locus YOR069W, strain VPS5, active compounds read low 1.01 | S. cerevisiae deletion strains, locus YOR070C, strain gyp1, active compounds read low 1.02 | S. cerevisiae deletion strains, locus YOR080W, strain dia2, active compounds read low 1.03 | S. cerevisiae deletion strains, locus YOR083W, strain WHI5 (second series), active compounds read low 1.01 | S. cerevisiae deletion strains, locus YOR083W, strain WHI5, active compounds read low 0.966 | S. cerevisiae deletion strains, locus YOR106W, strain vam3, active compounds read low 1.01 | S. cerevisiae deletion strains, locus YOR136W, strain idh2, active compounds read low 1.02 | S. cerevisiae deletion strains, locus YOR144C, strain elg1, active compounds read low 1.02 | S. cerevisiae deletion strains, locus YOR184W, strain ser1, active compounds read low 1.02 | S. cerevisiae deletion strains, locus YOR231W, strain MKK1, active compounds read low 1.02 | S. cerevisiae deletion strains, locus YOR265W, strain rbl2, active compounds read low 1.01 | S. cerevisiae deletion strains, locus YOR270C, strain vph1, active compounds read low 1.02 | S. cerevisiae deletion strains, locus YOR290C, strain snf2, active compounds read low 1.03 | S. cerevisiae deletion strains, locus YOR316C, strain cot1, active compounds read low 1.01 | S. cerevisiae deletion strains, locus YPL051W, strain arl3, active compounds read low 1.01 | S. cerevisiae deletion strains, locus YPL055C, strain LGE1, active compounds read low 1.01 | S. cerevisiae deletion strains, locus YPL078C, strain atp4, active compounds read low 1 | S. cerevisiae deletion strains, locus YPL106C, strain sse1, active compounds read low 1.04 | S. cerevisiae deletion strains, locus YPL240C, strain hsp82, active compounds read low 1.02 | S. cerevisiae deletion strains, locus YPL241C, strain CIN2, active compounds read low 1.01 | S. cerevisiae deletion strains, locus YPL256C, strain CLN2, active compounds read low 1.04 | S. cerevisiae deletion strains, locus YPR119W, strain clb2, active compounds read low 1.01 | S. cerevisiae deletion strains, locus YPR141C, strain kar3, active compounds read low 1.01 | S. cerevisiae deletion strains, locus YPR163C, strain tif3, active compounds read low 1.02 | S. cerevisiae deletion strains, locus YPR167C, strain met16, active compounds read low 1.02 | S. cerevisiae deletion strains, strain wtn01, active compounds read low 1.04 | S. cerevisiae strains, strain wild type, active compounds read low 1.01

From PubChem BioAssay AID1159580 (chemical genetic matrix, 2015)
